Data published in PubChem BioAssay.
Where “and” joins values, the source holds several entries; their conditions need not be identical. Identical values can stand only once. For some assays here: Entries with a potency or affinity are not part of this list. Calls of active or inactive are those of the source. Unless noted, no stated cut-off is given here; in the data, active means parasite load remaining mostly below about 12% (no sharp cut-off); inactive means mostly above about 10%.

Assays:
[1] = blockers of polyQ-driven CASP3 activation – cell-based (AID 1583); details: polyglutamine-induced caspase-3 activation, cell assay; stronger effect = higher value;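 tested at 10 µM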
[2] = yeast 75Q aggregation reduction – 75Q-TubU reporter (AID 1593); details: Yeast 75Q polyglutamine aggregation reporter
[3] = restoration of touch response, mutant HTT neurons – whole organism, C. elegans mechanosensory neurons, N-terminal huntingtin (AID 1599); details: C. elegans polyQ-huntingtin mechanosensory neurons, stronger effect = higher value
[4] = blockers of cytochrome c efflux from mitochondria – biochemical, purified mitochondria (AID 1603); details: stronger effect = lower value;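 further: mouse liver mitochondria challenged with calcium chloride; signal normalized to the plate average as 100%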
[5] = polyglutamine aggregate formation blockers (AID 1604); details: polyglutamine-induced protein aggregation inhibition assay; stronger effect = higher value; tested at 2.5 µM
[6] = glutamate transport activators, MN-1 cells, MN-1 cell line (AID 1612); details: MN-1 motor neuron cells, stronger effect = higher value;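 further: tested at 1 µM final; 0% = mean of DMSO vehicle wells on each plate; positive means more glutamate uptake than control and negative means less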
[7] = 75Q-TubH aggregate inhibition, S. cerevisiae, yeast (AID 1616); details: S. cerevisiae 75Q-TubH polyglutamine aggregation suppression; stronger effect = higher value
[8] = P. berghei load reduction in hepatocytes – cell-based, HepG2, luciferase luminescence, HepG2 viability, primary screen (AID 624349);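 further: 100% = mean of DMSO negative control wells on the same plate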; details: P. berghei liver stage in HepG2, luciferase luminescence, concentration not given here; parasite load remaining: stronger effect = lower value; viability: measured here: HepG2 viability without parasites
[9] = EMT-state selective cytotoxicity in co-culture – imaging, PC-3E GFP, TEM4-18 mCherry, primary screen (AID 1345086;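 active means compounds killing one labelled cell type while sparing the other, by normalised counts and ratio limits, not self-fluorescent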;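 on all read-outs here: cells exposed to compound for 72 h before imaging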;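 on red/green cell ratio (normalised): normalised mesenchymal count divided by normalised epithelial count so high means epithelial killing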); details: PC-3E GFP / TEM4-18 mCherry co-culture, imaging cell counts, at 1 µM; for red/green cell ratio (normalised): actives lie on both sides, counts scaled to control wells, 1 = unselective
[10] = viability loss with induced miR-34 in A549 – imaging, A549 dox-inducible miR-34, nuclei and caspase counts, primary screen (AID 1347080;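 active means compounds whose cell count with miR-34 switched on is under 0.7 times the count with it off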); details: A549 miR-34 inducible, Hoechst nuclei count, 48 h
[11] = GFP-Q80 aggregate reduction, neuronal-like cells, cell-based, NGF-treated PC12, GFPQ80 (AID 1614); details: PC12 NGF-treated GFP-polyQ80 inclusion reduction;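 further: lower means fewer inclusions and 0 means no inclusions at all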
[12] = measured here: epithelial PC-3E GFP cell survival
[13] = measured here: mesenchymal TEM4-18 mCherry cell survival
[14] = stronger effect = lower value, cell number ratio, induced over uninduced
[15] = measured here: relative caspase fold change +Dox/-Dox
[16] = measured here: total cells with miR-34 induction, stronger effect = lower value
[17] = measured here: total cells without miR-34 induction

Row | SMILES | inhibition [1] | score [2] | rescue above control [3] | cytochrome c release ratio [4] | inhibition of aggregation [5] | glutamate uptake change [6] | aggregation suppression score [7] | parasite load remaining [8] | viability [8] | red/green cell ratio (normalised) [9] | normalised cell number [9, 12] | normalised cell number [9, 13] | fold change [10, 14] | fold change [10, 15] | cell count [10, 16] | cell count [10, 17] | inclusion score [11]
1 | C#C[C@]1(O)CCC2C3CCC4=C(CCC(=O)C4)C3CC[C@@]21C (stereo partly drawn) | -10.6% | 0.8 | -0.46 | 1.11 | 55.6% | -10.2% | 0.537 | 73.4% (inactive) and 48.3% (inactive) | 71.3% and 92% | 1.12 (inactive) | 1.18 | 1.32 | 0.929 (inactive) | 1.51 | 11200 | 12100 | 
2 | C[C@H](CCC(=O)O)[C@H]1CCC2C3C(CC[C@@]21C)[C@@]1(C)CC[C@@H](O)C[C@H]1C[C@H]3O (stereo partly drawn) | 13.5% | -0.55 | -0.69 | 0.92 | 21.1% | -19.3% | 0.165 | 96.5% (inactive) and 33.9% (inactive) | 70.7% and 87% | 1.27 (inactive) | 0.99 | 1.25 | 0.893 (inactive) | 3.03 | 10800 | 12100 | 
3 | CCC[C@@H]1C[C@@H](C(=O)N[C@H]([C@H]2O[C@H](SC)[C@H](O)[C@@H](O)[C@H]2O)[C@H](C)O)N(C)C1 | 3.68% | 1.23 | 8.96 | 0.99 | 67.6% | -19.8% | 1.16 | 81.5% (inactive) and 50.6% (inactive) | 72.6% and 86.3% | 1.04 (inactive) | 1.09 | 1.13 | 0.939 (inactive) | 2.92 | 11900 | 12700 | 2
4 | Nc1ccn(C2O[C@H](CO)[C@@H](O)[C@@H]2O)c(=O)n1 (stereo partly drawn) | 26% | 1.28 | 1.26 | 1.03 | 77.5% | -13.5% | 1.27 | 129% (inactive) and 95.7% (inactive) | 74% and 95.8% | 1.61 (inactive) | 0.27 | 0.43 | 0.952 (inactive) | 1.13 | 1930 | 2030 | 
5 | NC(=O)c1cc[n+](CC2=C(C(=O)O)N3C(=O)C(NC(=O)C(c4ccccc4)S(=O)(=O)[O-])C3SC2)cc1 (stereo not drawn) | -4.99% | 0.99 | -3.36 | 0.92 | 24.1% | -27.4% | 1.42 | 51% (inactive) | 86.8% | 0.99 (inactive) | 1.08 | 1.07 | 0.877 (inactive) | 3.65 | 11600 | 13200 | 2
6 | CCCCC(=O)O[C@H]1CCC2C3CCc4cc(O)ccc4C3CC[C@@]21C (stereo partly drawn) | 15.8% | -2.02 | 17.4 | 1.02 | 26.4% | 19.7% | 0.271 | 83% (inactive) and 44.1% (inactive) | 74.5% and 87.8% | 0.95 (inactive) | 0.89 | 0.84 | 0.938 (inactive) | 1.71 | 10200 | 10900 | 
